The values below come from PMC4336329 (PLoS ONE, 2015).

Among all 310,000 compounds or so, about 14,000 (4.5%) showed an effect of 50% or more. The effect is printed as a negative number. Shown is part of a subset that was picked to be rich in strong results.
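Also: peak tail current of the secondary pulse compared with the same well before compound.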

The target in the assay is human ether-à-go-go-related gene (hERG) potassium channel (human, UniProt Q12809). Description: primary screen, population patch clamp on CHO cells stably expressing hERG; higher = less effect of the substance.
Chain of human ether-à-go-go-related gene (hERG) potassium channel (Q12809 whole entry, looked up): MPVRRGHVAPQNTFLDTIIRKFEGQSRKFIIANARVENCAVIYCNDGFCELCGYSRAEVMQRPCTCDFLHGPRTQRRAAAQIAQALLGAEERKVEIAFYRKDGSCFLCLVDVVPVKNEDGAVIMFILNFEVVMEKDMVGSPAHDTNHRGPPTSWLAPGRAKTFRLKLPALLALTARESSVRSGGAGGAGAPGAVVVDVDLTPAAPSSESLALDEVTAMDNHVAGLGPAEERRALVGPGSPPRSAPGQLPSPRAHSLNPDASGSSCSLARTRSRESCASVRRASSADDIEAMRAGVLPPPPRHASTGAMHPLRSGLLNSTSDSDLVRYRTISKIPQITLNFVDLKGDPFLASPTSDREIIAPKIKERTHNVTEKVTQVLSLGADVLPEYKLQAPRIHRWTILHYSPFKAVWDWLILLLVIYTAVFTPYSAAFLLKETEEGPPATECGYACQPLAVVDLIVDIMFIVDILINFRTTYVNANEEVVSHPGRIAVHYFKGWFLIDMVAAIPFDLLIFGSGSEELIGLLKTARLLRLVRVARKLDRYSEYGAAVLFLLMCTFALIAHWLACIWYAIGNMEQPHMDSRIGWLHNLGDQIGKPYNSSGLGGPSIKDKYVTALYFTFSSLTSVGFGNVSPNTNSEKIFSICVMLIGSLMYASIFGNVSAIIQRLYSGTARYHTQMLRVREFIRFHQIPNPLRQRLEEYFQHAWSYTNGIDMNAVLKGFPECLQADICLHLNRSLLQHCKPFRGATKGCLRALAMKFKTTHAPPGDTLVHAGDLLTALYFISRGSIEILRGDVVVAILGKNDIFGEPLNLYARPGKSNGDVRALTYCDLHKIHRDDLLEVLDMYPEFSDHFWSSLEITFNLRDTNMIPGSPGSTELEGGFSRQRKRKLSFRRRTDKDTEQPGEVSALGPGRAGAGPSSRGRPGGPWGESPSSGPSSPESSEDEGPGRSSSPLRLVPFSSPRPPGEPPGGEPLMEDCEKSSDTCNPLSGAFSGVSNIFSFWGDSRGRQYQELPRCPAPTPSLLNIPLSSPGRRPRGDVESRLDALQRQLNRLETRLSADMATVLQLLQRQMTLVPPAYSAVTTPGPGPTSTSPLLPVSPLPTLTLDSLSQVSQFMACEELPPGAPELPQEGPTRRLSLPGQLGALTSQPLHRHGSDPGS
`CN1CCc2c(c3ccccc3n2C)C1.Cl`: the “hERG current change (%, negative = inhibition) at 10uM” value worked out at 11.4%.

Consider `Cc1ccc(S(=O)(=O)N2CCN(C(=O)n3ccnc3)CC2)cc1`, for which the “hERG current change (%, negative = inhibition) at 10uM” value was -5.76%.

Take `Cc1ccsc1C(=O)C1CCCN(Cc2ccc(O)cc2)C1` (centres unmarked): the “hERG current change (%, negative = inhibition) at 10uM” value was -22.9%.

Consider `O=C(CN1CCN(Cc2ccc(F)cc2)CC1)Nc1ccccc1F`, for which the “hERG current change (%, negative = inhibition) at 10uM” value is -35.2%.

Take `Cl.FC(F)(F)c1ccc(CN2CCNCC2)cc1`: the “hERG current change (%, negative = inhibition) at 10uM” value is reported as 0.155%.

Regarding `CCN1CCN(c2ccc(S(=O)(=O)N3CCOCC3)cc2NC(=O)C(C)Oc2cccc(Cl)c2)CC1` (centres unmarked), the “hERG current change (%, negative = inhibition) at 10uM” value is on record as -70.8%.

With `CS(=O)(=O)Nc1nc2n(n1)C(c1ccc(F)cc1)CC(c1ccccc1)N2` (centres unmarked), the “hERG current change (%, negative = inhibition) at 10uM” value amounted to -4.13%.

`CC(C)c1ccc(/C=N/NC(=O)C(=O)NCCCN2CCOCC2)cc1`: the “hERG current change (%, negative = inhibition) at 10uM” value is -20.6%.

Regarding `O=C1c2ccccc2C(=O)N1CCCc1nc2ccccc2c(=O)n1CCCn1ccnc1`, the “hERG current change (%, negative = inhibition) at 10uM” value is given as -65%.

On to `CC1CCN(c2ccc3nnc(CCC(=O)Nc4cc(F)ccc4F)n3n2)CC1`, for which the “hERG current change (%, negative = inhibition) at 10uM” value is -37.5%.

For `O=C(C1=C[C@H](c2ccc(C(F)(F)F)cc2)C[C@H](OCc2ccc(CO)cc2)O1)N1CCN(Cc2ccc3c(c2)OCO3)CC1`, the “hERG current change (%, negative = inhibition) at 10uM” value was determined as -19.5%.

Consider `Clc1ccc(/C=N/c2c(-c3ccc(Cl)cc3)nc3n2CCS3)cc1`, for which the “hERG current change (%, negative = inhibition) at 10uM” value is on record as 1.1%.

In the case of `Cc1cc(C)c2c(c1)/C(=N/NS(=O)(=O)c1ccccc1)CCC2`, the “hERG current change (%, negative = inhibition) at 10uM” value is reported as 7.48%.

In the case of `CN(C)c1ccc(C2(O)C(=O)c3ccccc3C2=O)cc1`, the “hERG current change (%, negative = inhibition) at 10uM” value is reported as 23.4%.

Consider `O=C(C1CCN(S(=O)(=O)c2cccnc2)CC1)N1CCN(c2cccc(Cl)c2)CC1`, for which the “hERG current change (%, negative = inhibition) at 10uM” value was -31.5%.

For the molecule `CCOc1ccc2nc(/N=C/c3nc(-c4ccccc4)oc3O)sc2c1`, the “hERG current change (%, negative = inhibition) at 10uM” value was 4.73%.

In the case of `Cc1cccc(-n2c(C)cc(/C=N/n3cnnc3)c2C)c1`, the “hERG current change (%, negative = inhibition) at 10uM” value is recorded as -0.869%.

Take `O=S(=O)(c1ccc(F)c(F)c1)N1CCN(Cc2ccc3c(c2)OCO3)CC1`: the “hERG current change (%, negative = inhibition) at 10uM” value is -51.4%.

As to `CC(C)CN(CC(C)C)C(=O)CN1C(=O)NC2(CCc3ccccc3C2)C1=O` (centres unmarked), the “hERG current change (%, negative = inhibition) at 10uM” value is recorded as -8.61%.

In the case of `Cc1cc(C(=O)NCCCn2ccnc2)sc1-c1ccccc1`, the “hERG current change (%, negative = inhibition) at 10uM” value is listed as -10.3%.

Regarding `COc1ccc(-n2c3c(cc(C(=O)N4CCC(C)CC4)c2=O)C(=O)CC(C)(C)C3)cc1`, the “hERG current change (%, negative = inhibition) at 10uM” value is -2.69%.

`COc1ccccc1S(=O)(=O)Cc1ccc(C(=O)NCCCN2CCN(c3ccc(F)cc3)CC2)o1`: the “hERG current change (%, negative = inhibition) at 10uM” value is on record as -79.2%.

As to `CN(C)/C=C/C(=O)c1cnc2sccn2c1=O`, the “hERG current change (%, negative = inhibition) at 10uM” value was 5.24%.

On to `Cc1ccc2nc(N(CCCN(C)C)C(=O)CS(=O)(=O)c3ccccc3)sc2c1.Cl`, for which the “hERG current change (%, negative = inhibition) at 10uM” value is given as -22.7%.

Turning to `COC(=O)c1cnc(Oc2ccc(NC(=O)NC(=O)c3c(OC)cccc3OC)cc2)cc1C(F)(F)F`, the “hERG current change (%, negative = inhibition) at 10uM” value is reported as -14.1%.

Take `Cc1c(C(=O)N2CCN(c3ccccc3)CC2)oc2c(Cl)cccc12`: the “hERG current change (%, negative = inhibition) at 10uM” value is 4.82%.

As to `C=CCNC(=S)N1CCOCC1`, the “hERG current change (%, negative = inhibition) at 10uM” value was -1.69%.

For the molecule `O=S(=O)(c1ccccc1)N1CCN(C(=S)NCc2ccccc2)CC1`, the “hERG current change (%, negative = inhibition) at 10uM” value was -50.3%.

For the molecule `CC(C)c1cccc(OCCN2CCCC2)c1`, the “hERG current change (%, negative = inhibition) at 10uM” value is listed as 5.18%.

Take `CN(CCOc1ccccc1)C(=O)c1ccc(F)c(S(=O)(=O)N2CCOCC2)c1`: the “hERG current change (%, negative = inhibition) at 10uM” value was -10.8%.

In the case of `COC(=O)C1=C(C)N(CC2CC2)C(=NCc2cccc(Cl)c2)N[C@H]1c1ccccc1`, the “hERG current change (%, negative = inhibition) at 10uM” value is recorded as -72.3%.

Regarding `CCCCOc1ccc(-n2nc(C)cc2C)nn1`, the “hERG current change (%, negative = inhibition) at 10uM” value is -16.3%.

Take `CCN(CC)CCCCCC(=O)Nc1ccccc1C(=O)Nc1ccccc1`: the “hERG current change (%, negative = inhibition) at 10uM” value was -55.8%.

`O=C(c1cc(N2C(=O)C3C4CCC(C4)C3C2=O)ccc1Cl)N1CCCCCC1` (centres unmarked): the “hERG current change (%, negative = inhibition) at 10uM” value is reported as 3.82%.

For `COc1ccc(NC(=O)C2CCCN(c3c4c(nc5ncnn35)CCC4)C2)cc1` (centres unmarked), the “hERG current change (%, negative = inhibition) at 10uM” value is -61.6%.

Regarding `CC(=O)N1CCc2cc(N=NC3=C(O)CCCC3=O)ccc21`, the “hERG current change (%, negative = inhibition) at 10uM” value amounted to 9.61%.

`Cc1cccc(-c2cc3nc(C)c(C)c(NCCCn4ccnc4)n3n2)c1`: the “hERG current change (%, negative = inhibition) at 10uM” value is given as -68.9%.

As for `CCOC(=O)C1(Cc2ccc(Cl)cc2)CCN(C(=O)c2sc(C)nc2C)CC1`, the “hERG current change (%, negative = inhibition) at 10uM” value was -52.9%.

For the molecule `CCSc1nsc(SCC)c1C(N)=O`, the “hERG current change (%, negative = inhibition) at 10uM” value was 7.66%.

Consider `CCOC(=O)CCCn1nc(C)n2c(cc3sccc32)c1=O`, for which the “hERG current change (%, negative = inhibition) at 10uM” value is given as -21.6%.

`O=S(=O)(c1ccc(OCC(O)CN2CCc3ccccc3C2)cc1)N1CCOCC1` (centres unmarked): the “hERG current change (%, negative = inhibition) at 10uM” value worked out at -4.43%.

Take `CCOC(=O)N1CCN(C(=O)C2CCN(Cc3cccc(OCc4ccccc4)c3)CC2)CC1.O=C(O)C(=O)O`: the “hERG current change (%, negative = inhibition) at 10uM” value is listed as -58.4%.

`O=S(=O)(Nc1cccc(-n2cnnn2)c1)c1ccccc1C(F)(F)F`: the “hERG current change (%, negative = inhibition) at 10uM” value was found to be 12%.

As for `COc1cccc(NC(=O)CC2(CC(=O)O)CCCC2)c1`, the “hERG current change (%, negative = inhibition) at 10uM” value is reported as -39.8%.
